From PubChem
The list is not random: actives were taken first. Their share in the collection is about 3.2%.
NCF1 inh = p47phox/p22phox peptide binding inhibitors, primary screen, biochemical, uHTS, NADPH oxidase regulatory subunit; inhibition, % at 24.7 µM; 0.53% of 220,000 active; fluorescence polarization, 2 h;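 active means inhibition above about 30%, limit read from the data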;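 further: 0% = p47phox with labelled peptide and 100% = labelled peptide alone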
Target sequence (P14598 whole entry, looked up): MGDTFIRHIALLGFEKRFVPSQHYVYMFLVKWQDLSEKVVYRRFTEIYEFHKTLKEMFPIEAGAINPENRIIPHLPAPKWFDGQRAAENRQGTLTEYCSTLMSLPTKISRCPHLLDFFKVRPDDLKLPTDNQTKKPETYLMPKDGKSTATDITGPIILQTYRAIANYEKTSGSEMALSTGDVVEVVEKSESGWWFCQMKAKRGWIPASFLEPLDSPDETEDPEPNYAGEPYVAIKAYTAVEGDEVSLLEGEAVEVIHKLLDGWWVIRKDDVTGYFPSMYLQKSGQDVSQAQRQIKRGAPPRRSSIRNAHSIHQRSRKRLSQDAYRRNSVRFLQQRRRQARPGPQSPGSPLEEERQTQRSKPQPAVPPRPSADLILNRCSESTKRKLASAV
14-3-3 Bad PPI = inhibitors of 14-3-3 zeta/Bad binding, primary screen, biochemical, TR-FRET, bovine 14-3-3 zeta; 14-3-3 protein zeta/delta (Bos taurus), P63103; TR-FRET 14-3-3zeta/Dy647-pBad peptide displacement, 1 h; inhibition, % at 21.7 µM; 0.71% of 220,000 active; AID 781, 2007;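 active means inhibition above about 70%, limit read from the data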;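 further: 0% = full 14-3-3 plus peptide FRET controls and 100% = background without 14-3-3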
Mcl1-Noxa inh = Mcl-1/Noxa binding inhibitors, primary screen, biochemical, TR-FRET, 1536-well; Induced myeloid leukemia cell differentiation protein Mcl-1 (Homo sapiens), Q07820; TR-FRET Mcl-1/Noxa peptide binding, 2 h; inhibition, % at 21.7 µM; 1.5% of 220,000 active;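 active means compounds that cut the protein-peptide binding signal by more than 50% relative to plate controls in a single-dose test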;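 further: His-tagged Mcl-1 with rhodamine Noxa BH3 peptide and terbium anti-His antibody; 0% = Mcl-1 plus Noxa peptide wells and 100% = peptide-only wells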
Bim-Mcl-1 = inhibitors of Bim peptide binding to Mcl-1, primary screen, biochemical, bead-based flow cytometry, multiplex. Induced myeloid leukemia cell differentiation protein Mcl-1 (Homo sapiens), Q07820. Bim peptide-Mcl-1 binding. inhibition, % at 10 µM. 0.1% of 190,000 active. AID 1009, 2008; in the data active means inhibition above about 40%;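 further: 0% = no compound tracer wells and 100% = peptide blocker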
Mcl1-Bid inh = Mcl-1/Bid binding inhibitors, primary screen, biochemical, TR-FRET, 1536-well; Induced myeloid leukemia cell differentiation protein Mcl-1 (Homo sapiens), Q07820; TR-FRET Mcl-1/Bid-Dy647 peptide binding; inhibition, % at 21.7 µM; 0.97% of 220,000 active;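 active means compounds that cut the binding signal by more than half at the single screening dose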;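 further: His-tagged Mcl-1 with europium anti-His antibody binding Bid BH3 peptide; 0% = Mcl-1 plus peptide wells and 100% = peptide-only wells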
The depositor's hits bear a star; / = not tested or not shown; [ ] = another dose, or the depositor's remark.

SMILES | NCF1 inh | 14-3-3 Bad PPI | Mcl1-Noxa inh | Bim-Mcl-1 | Mcl1-Bid inh
COc1ccc(NC2c3ncccc3C(=O)N2Cc2cccs2)cc1 (centres undefined) | -7 | 3 | 31 | 2 | -24
O=C(CSc1n[nH]c(=O)[nH]c1=O)NC1CC1 | -1 | 0 | 14 | 1 | -11
CC(C)/C(=N\NS(=O)(=O)c1ccc(Br)cc1)c1cccs1 | -5 | 8 | 35 | -2 | -33
Cc1cc(/C=c2/sc3nc4ccccc4n3c2=O)c(C)n1-c1ccccn1 | -72 | -7 | 10 | 0 | -87
COC(=O)C1=C(O)/C(=C\c2ccc(CNC(=O)C(=O)Nc3ccc(C)c(C)c3)o2)N=C1C | -17 | 40 | 55* | 7 | 34
CC(=O)Nc1ccc(S(=O)(=O)Oc2cccc(/C=N/N=C3/NC(=O)C(CC(=O)O)S3)c2)cc1 (centres undefined) | -9 | -5 | 8 | 2 | -22
Cc1ccc(NC(=O)COC(=O)CNC(=O)c2ccc(C)s2)cc1 | 4 | -4 | -11 | 0 | 1
CCOC(=O)c1c(C)oc2c1c1c(c3ccccc32)OCN(Cc2cccnc2)C1 | 5 | 0 | 71* | 1 | 9
CCOc1ccc(/C=C2\SC(=O)N(c3ccc(O)cc3)C2=O)cc1OC | -31 | 20 | -45 | / | 11
c1ccc(Nc2ncnc3c2oc2ccccc23)cc1 | -8 | 71* | 8 | -1 | 6
COc1cc(OC)c(NC(=O)CCCn2c(=O)oc3ccccc32)cc1Cl | -2 | 3 | -9 | 0 | -32
COC(=O)C1=C(C)N(Cc2ccco2)C(=O)/C1=C\c1ccc(N(C)C)cc1 | -206 | -1 | 54* | 0 | -66
CCCCNC(=O)c1cc2c(=O)n3cccc(C)c3nc2n(Cc2ccccc2)c1=N | -14 | 75* | 11 | -3 | -4
CCOC(=O)C1CCN(C(=O)c2cc(S(=O)(=O)N3CCOCC3)c(Cl)cc2Cl)CC1 | -2 | -9 | -7 | -6 | 95*
O=C(Nc1ccccc1C(F)(F)F)c1cc2ncc(CCCl)cn2n1 | -4 | 9 | -6 | -6 | -25
Cc1cc(Sc2nc(N(C)C)nc(N(C)C)n2)nc(Cl)n1 | 6 | 1 | 0 | -1 | -20
O=[N+]([O-])c1cc(/C=N/n2c(-c3cccnc3)n[nH]c2=S)ccc1Cl | -1 | 1 | 70* | 0 | -25
Cc1cc(/C=N/N2CCN(C)CC2)c(C)n1-c1ccc(Cl)cc1 | -17 | 3 | 15 | / | -19
COc1ccc(N(CC(=O)Nc2cc([N+](=O)[O-])ccc2C)S(C)(=O)=O)cc1OC | 7 | 1 | 0 | / | -10
c1coc(CN2CCN(C(c3cccs3)c3nnnn3C3CCCC3)CC2)c1 (centres undefined) | -14 | 77* | 29 | 2 | 28
CCc1ccc(CN(C)C(=O)CCc2nnc(COc3ccccc3)o2)cc1 | -4 | 1 | -13 | -4 | -11
CCOc1ncccc1C(=O)OCC(=O)c1ccc(F)cc1 | -17 | -4 | 12 | 0 | -25
O=C(O)/C=C\C(=O)N1CCc2ccccc21 | -2 | -12 | 18 | -3 | 94*
Cc1c(C=O)c(Cl)n(C)c(=O)c1C#N | -16 | 5 | 55* | 0 | -6
COCCn1c(SCC(=O)NC(=O)NCc2ccccc2)nc2ccccc21 | -10 | -5 | 8 | -1 | 56*
SMILES | NCF1 inh | 14-3-3 Bad PPI | Mcl1-Noxa inh | Bim-Mcl-1 | Mcl1-Bid inh
O=C(NC1CCCCC1)C(=S)N1CCCC1 | -5 | 1 | 11 | 0 | -33
Cc1ccc(NC(=O)c2cc3c(=O)oc4ccc(C)cc4c3s2)nc1 | 22 | 78* | -23 | / | 49
O=C(Nc1cccc(C(F)(F)F)c1)c1cc2ncc(Br)cn2n1 | -22 | 1 | 22 | 1 | -22
O=c1/c(=C/c2ccc(O)c([N+](=O)[O-])c2)sc2nc3ccccc3n12 | 4 | 1 | 80* | -2 | 28
COc1ccccc1CNCC(=O)N1CC(=O)Nc2ccccc21 | -3 | 26 | 29 | -2 | 28
COc1ccc(Cn2c(=O)[nH]c3cc(C(=O)N4CCN(c5ccccn5)CC4)ccc3c2=O)cc1 | -1 | 6 | 17 | 0 | -2
NS(=O)(=O)c1ccc(CCNC(=O)C2CCN(S(=O)(=O)c3ccccc3)CC2)cc1 | 7 | 0 | 19 | 5 | -16
Cc1ccc(C)c(OCc2nc3ccc(S(=O)(=O)Nc4c(C)n(C)n(-c5ccccc5)c4=O)cc3[nH]2)c1 | 2 | 2 | 6 | 0 | -12
Cc1ccc(C(=O)Nc2ccc(N3CCCC3)cc2)c(C)c1 | -19 | 0 | 75* | -1 | -32
